These results are taken from PubChem BioAssay AID485344 (National Center for Advancing Translational Sciences (NCATS), 2010).

Screen size: about 340,000 compounds; about 6,900 (2%) were called active. Only a selection was taken, and actives are over-represented in it overall. Values without a mark were called inactive. Cut-off read from the data, not from the text of the source: active = inhibition above about 30%; inactive = below that, where a call was filed.

Chain of D(2) dopamine receptor (Homo sapiens) (P14416 whole entry, looked up): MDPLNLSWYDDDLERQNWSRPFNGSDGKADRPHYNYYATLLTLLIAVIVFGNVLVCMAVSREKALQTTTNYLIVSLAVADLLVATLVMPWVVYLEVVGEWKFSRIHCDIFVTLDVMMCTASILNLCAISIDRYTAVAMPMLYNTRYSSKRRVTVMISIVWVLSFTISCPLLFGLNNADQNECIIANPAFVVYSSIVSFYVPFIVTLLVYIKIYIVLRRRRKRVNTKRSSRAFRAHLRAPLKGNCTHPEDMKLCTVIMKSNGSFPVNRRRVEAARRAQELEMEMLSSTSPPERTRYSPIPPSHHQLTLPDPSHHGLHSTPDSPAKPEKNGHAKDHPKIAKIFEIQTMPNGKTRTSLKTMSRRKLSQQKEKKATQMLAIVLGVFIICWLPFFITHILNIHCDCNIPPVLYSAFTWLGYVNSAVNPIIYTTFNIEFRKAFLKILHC

The test has as its target D(2) dopamine receptor (Homo sapiens) (UniProt P14416). The test can be described thus: HTS Assay for Allosteric Antagonists of the Human D2 Dopamine Receptor: Primary Screen for Antagonists. Note: 0% is about no effect. Conditions: HEK293 TREx D2 cells, calcium flux, dopamine EC80; at 10 µM; active compounds read high. From the text:
NIH Chemical Genomics Center [NCGC] NIH Molecular Libraries Probe Centers Network [MLPCN] MLPCN Grant: NS064831-01 Assay Submitter (PI): David Sibley Dopamine receptors (DARs) are involved in the etiology and/or therapy of a number of neuropsychiatric and endocrine disorders. For instance, all receptor-based antiparkinsonian drugs work via stimulating the D2 DAR subtype whereas all FDA-approved antipsychotic agents are antagonists of this receptor. […] There are three different types of allosteric modulators that we are seeking, two of which will stimulate or augment receptor signaling, allosteric agonists and potentiators, while the third, allosteric antagonists, will attenuate receptor signaling. The present primary screening assay measures compound antagonism after an EC80 addition of dopamine by tracking calcium flux in a […], inducible Hek293 Trex D2 cell line.
Freshly passaged cells are plated in 1536 well black, clear bottom plates at a density of 4000 cells/well in 3 ul of complete media containing 1x tetracycline inducer. After an overnight incubation at 30 C in 5% CO2, cells are loaded with 2 ul of the no wash Calcium Assay Kit (ABD Bioquest) and incubated at room temperature for 30 to 90 minutes. Agonist read: A 10 cycle (1 second/cycle) baseline measurement is taken and then the FDSS online 1536 pintool delivers 23 nl of compound library (as well as dopamine controls) to the plate. The plate is measured for kinetically at 1 cycle/sec for 180 seconds. Following the 180 second read, 1 ul of an EC80 (negative modulation assay) is delivered by an onboard pipette head. Measurements are taken kinetically for an additional 180 seconds.
Turning to `COCCNC(=O)C1CCN(C(=O)C2CC(=O)N(c3ccc(C)cc3)C2)CC1` (configuration not stated), the inhibition is 30% (active).
As for `CCOc1ncccc1C(=O)OCC(=O)Nc1cccc(S(=O)(=O)N2CCCCCC2)c1`, the figure is -2.34%.
As for `CCOc1ccc(NC(=O)CN(C)C(=O)CSc2ccccc2)cc1OCC`, the figure is 13.7%; as for `O=C(C(c1ccccc1)c1ccccc1)N1CCN(CC(O)COc2ccccc2)CC1` (configuration not stated), 19.3%.
With `O=[N+]([O-])c1ccccc1OCCCCN1CCCCC1`, the inhibition was 93.9% (active).
The value for `COc1ccc(CC2(CO)CCN(Cc3cnn(C)c3)CC2)cc1` was -4.17%.
As for `O=C(N[C@@H](Cc1c[nH]c2ccccc12)C(=O)O)OCC1c2ccccc2-c2ccccc21`, the figure is 5.76%; as for `COc1ccccc1/C=C/C(=O)OCC(=O)NC1CCCCCC1`, -12.9%; as for `COc1ccc(Cc2nnc(NC(=O)c3ccc(OC)cc3OC)s2)cc1`, 2.14%.
Take `CCN(CC(=O)Nc1c(F)cccc1F)C(=O)c1ccc(Sc2nncn2C)c([N+](=O)[O-])c1`: the inhibition is -7.81%.
For the compound `COc1ccc(N2CCN(C(C)=C3C(=O)c4ccccc4C3=O)CC2)cc1`, the inhibition is 14.9%.
`CC1(C)CC(=O)C=C(c2ccc3ncccc3c2)C1`: the inhibition was -2.57%.
Regarding `CCOc1ccc(C(C)=O)cc1COC(=O)CN1C(=O)NC2(CCCC2)C1=O`, the inhibition is 5.14%.
The value for `Cc1ccc(S(=O)(=O)NCCC(=O)NC2CCN(Cc3ccccc3)CC2)cc1` was 27.4%.
As for `COc1ccc(-c2nc3ccccc3c(=O)n2CCc2ccc(O)cc2)cc1`, the inhibition is -13.4%.
As for `CN(CC(=O)Nc1ccc(S(=O)(=O)N2CCCC2)cc1)Cc1ccc(Cl)c(Cl)c1`, the figure is -19.3%.
As for `O=C(CN1CCC(O)(c2ccccc2)CC1)Nc1ccc2c(c1)OCCO2`, the figure is 94.9% (active); as for `COc1ccccc1N1CCN(CC(=O)Nc2ccnn2C2CCCC2)CC1`, 14.3%.
Consider `C=CCN(CC=C)CCOc1ccccc1[N+](=O)[O-]`, for which the inhibition is 6.41%.
As for `CCN(C(=O)COC(=O)C1CCN(S(=O)(=O)c2ccc(C)c(C)c2)CC1)C1CCS(=O)(=O)C1` (configuration not stated), the figure is 10.6%; as for `CC1CCN(c2ccc([N+](=O)[O-])c(SCCO)c2)CC1`, -11.8%.
Take `CCOc1ccc2oc(C(=O)N(CC)CC(=O)Nc3ccc(NC(C)=O)cc3)c(C)c2c1`: the inhibition is -21.5%.
With `CC1CCCCN1C(=S)NCc1ccccc1` (configuration not stated), the inhibition was 31.9% (active).
As for `COc1ccc(OCC(=O)NNC(=O)c2cccc(C)c2)cc1`, the inhibition is 1.66%.
With `O=C(O)C(c1ccccc1)C1(O)CCCCC1` (configuration not stated), the inhibition was 2.2%.
The value for `Cc1ccc(N2C(=O)C3C4C=CC(CC4)C3C2=O)cc1Br` (configuration not stated) was 54.9% (active); that for `CSc1ccccc1C(=O)OCC(=O)N1CCN(C(C)=O)CC1` was 0.24%; that for `CCN(C(=O)COC(=O)c1c(NC(C)=O)sc(C)c1C)C1CCS(=O)(=O)C1` (configuration not stated) was 9.33%.
On to `COc1ccc(CN2CCNC(=O)C2CC(=O)NCc2cn[nH]c2-c2ccccc2)c(F)c1` (configuration not stated), for which the inhibition is -65.2%.
As for `Clc1ccc(CN2CCCCCC2)cc1Cl`, the figure is 26.4%; as for `O=S(=O)(Nc1cccc(-n2cnnn2)c1)c1cnc(Cl)c(Cl)c1`, 34.6% (active); as for `COc1ccc(CNC(=O)Cc2ccc(-c3ccccc3)cc2)cc1OC`, 20.3%.
The value for `Cc1ccc(Cl)c(OCC(=O)N2CCc3ccccc3C2)c1` was 2.48%; that for `COc1cc(OC)cc(C(=O)NC(=S)N2CCN(c3ccc(C(F)(F)F)cc3[N+](=O)[O-])CC2)c1` was 30% (active); that for `COc1ccc(C)cc1NC(=O)c1cc(-c2ccccc2)nc2c1cnn2C(C)C` was 5.18%.
The value for `C/C(=N\NC(=S)NCc1ccccc1)C1CCCCC1` was -10.6%.
As to `O=C1COc2ccc(C(=O)CSc3ccc(Br)cc3)cc2N1`, the inhibition is 11.8%.
The value for `Cc1ccc(OCCNC(=O)CN2C(=O)NC3(CCCC3)C2=O)cc1` was 1.97%; that for `O=C(CNC(=O)C1COc2ccccc2O1)N/N=C/c1cc(Br)c(O)c(Br)c1` (configuration not stated) was 7.94%; that for `Cc1ccc(S(=O)(=O)Nc2nc(CN3CCOCC3)nc3sc(C)c(C)c23)cc1` was -2.97%.
With `CC(NC(=O)c1ccc(S(=O)(=O)Nc2ccccc2)cc1)c1ccc(S(N)(=O)=O)cc1` (configuration not stated), the inhibition is 11.4%.
With `COc1cc(OC)c(C(=O)OCC(=O)N2CC(=O)Nc3ccccc32)cc1OC`, the inhibition is -2.09%.
For `O=C(O)CN1c2cccc3cccc(c23)S1(=O)=O`, the inhibition is 14.3%.
As for `O=C(OCC(=O)N1CCCCCC1)c1cnc(Cl)c(Cl)c1`, the figure is -0.916%.
For `CCN(Cc1ccccc1)C(=O)Cc1ccc(OC)c(S(=O)(=O)N2CCOCC2)c1`, the inhibition was -8.71%.
The value for `O=C(CCNS(=O)(=O)c1ccccc1)NCCCc1ccccc1` was 21%; that for `CCCn1nc(C(=O)NNC(=O)CSCC(=O)Nc2cc(C)on2)c2ccccc2c1=O` was 5.99%.
The value for `NC(=O)NC(CC(=O)NNC(=O)c1ccccn1)c1ccc(Cl)cc1` (configuration not stated) was 35.3% (active).
Take `O=C(CSc1ccccc1)Nc1cccc(S(=O)(=O)N2CCCCC2)c1`: the inhibition was 0.706%.
Consider `Cc1ccc(NC(=S)NC(=O)/C=C/c2ccc(Cl)cc2)cc1`, for which the inhibition is -2.32%.
On to `CC1CCc2sc(C(=O)NCC(c3ccco3)N3CCCCC3)cc2C1` (configuration not stated), for which the inhibition was -22%.
Turning to `CN(C)C(=O)c1nc2ccc(Cl)cn2c1CN1CCN(c2ncccn2)CC1`, the inhibition was -10.8%.
With `CCCCc1ccc(NS(=O)(=O)c2cccc(C(=O)N3CCCN(C)CC3)c2)cc1`, the inhibition is 16.6%.
On to `COc1ccc(NC(=O)c2cn(-c3ccccc3)nc2SC)cc1`, for which the inhibition was 60.7% (active).
As for `Cc1ccccc1NC(=O)COc1cccc2c1CCNC2=O`, the figure is -0.505%.
Consider `COc1ccc(NC(=O)N2CCC(Cc3ccccc3)CC2)cc1`, for which the inhibition was 3.66%.
As for `Cc1cccc(NC(=O)CN2CCN(CC(=O)NCC3(N4CCCCC4)CCCCC3)CC2)c1C`, the inhibition was 6.75%.
As for `Nc1c(C(=O)OCC(=O)Nc2ccc(OC(F)F)cc2)[nH]c(=O)[nH]c1=O`, the figure is 0.0124%; as for `COc1cc(C(=O)N(C)Cc2cccc(OC)c2OC)ccc1OCC(=O)Nc1cccc(C(F)(F)F)c1`, -10.9%; as for `CCN(CCCCOC(=O)c1ccc(OC)c(OC)c1)C(C)Cc1ccc(OC)cc1` (configuration not stated), 43.6% (active).
The value for `CC(C)(O)C#Cc1ccc(CN2CCC(CO)(CCc3ccccc3)CC2)cc1` was 14.6%.
With `Cc1c(C(C)CCCO)oc(=O)c2c1Oc1c(C)c(C(C)C[C@@H](C)O)oc(=O)c1C2` (some centres not stated), the inhibition was 17%.
As for `COc1ccc(CN2CCN(Cc3cn(C)nc3-c3ccccc3)CC2CCO)c(C)c1C` (configuration not stated), the figure is 33.2% (active); as for `CC(=O)Nc1ccccc1NC(=O)c1cc(C)cc(C)c1`, 13.8%.
As to `Cc1ccc(S(=O)(=O)N2CCCCC2)cc1NC(=O)c1cccnc1`, the inhibition is 1.41%.
As for `COc1ccc(CN2CCN(C(=O)c3cc(C4CC4)nn3-c3ccccc3)CC2)cc1F`, the figure is -4.93%; as for `CC1CCCC(NC(=O)c2cc(-c3ccncc3)nc3ccccc23)C1C` (configuration not stated), -1.15%.
As for `Cc1c(C(=O)OCC(=O)N2CCCC2=O)oc2ccccc12`, the figure is 10.7%; as for `O=C(Oc1ccc(Br)cc1)c1cccnc1`, 38.5% (active); as for `Cc1c(C(=O)NC2CCCCC2)oc2ccccc12`, 15.1%.
As to `CCN(CC(=O)Nc1ccc(OC)cc1)C(=O)c1ccc(Cl)c(S(=O)(=O)N2CCCC2)c1`, the inhibition was -15.2%.
As for `CCN(CC)S(=O)(=O)c1ccc(OC)c(NC(=O)CCc2c(C)noc2C)c1`, the figure is 5.64%; as for `O=C(c1ccc(=O)[nH]c1)N(Cc1ccco1)C1(C(=O)NC2CCCCC2)CCCCC1`, 37.6% (active).
For the compound `CCN(C(=O)COC(=O)/C=C/c1nc2ccccc2s1)C1CCS(=O)(=O)C1` (configuration not stated), the inhibition is 31.7% (active).
The value for `COC(=O)c1ccc(COC(=O)CNC(=O)c2cccc(OC)c2)o1` was -4.34%.
The value for `O=C(/C=C/c1ccccc1[N+](=O)[O-])OCC(=O)N1CCCC1` was 4.52%.
As for `O=C(CCc1ccccc1)Nc1ncc([N+](=O)[O-])s1`, the figure is -6.9%; as for `COC(c1ccccc1)c1nnc(CCC(=O)N2CCN(CCOc3ccccc3)CC2)o1` (configuration not stated), -8.4%.
`Cc1ccc(COC(=O)CN2C(=O)NC3(CCCC3)C2=O)cc1`: the inhibition is -1.94%.
The value for `CN1CCN(c2ccc(NC(=O)c3ccc4c(c3)OCCO4)cc2Cl)CC1` was -3.57%; that for `COc1ccc(N2CC(NS(=O)(=O)c3ccc4ccccc4c3)CC2=O)cc1` (configuration not stated) was 17.1%; that for `CCC1(C)NC(=O)N(CC(=O)N2CCN(c3cccc(Cl)c3)CC2)C1=O` (configuration not stated) was 22.3%.
For the compound `Cc1cc(CNC(=O)c2cccc([N+](=O)[O-])c2)c2ccccc2n1`, the inhibition was 49.1% (active).
As for `CCN(c1ccccc1)S(=O)(=O)c1cc(C(=O)NCc2ccccn2)ccc1C`, the figure is -6.91%; as for `COc1cc(C(CCN2CCN(c3ccccc3)CC2)c2c(OC)cc(OC)c3ccc(=O)oc23)cc(OC)c1OC` (configuration not stated), 23%; as for `Cc1ccc(S(=O)(=O)NCCC(=O)NNC(=O)C2COc3ccccc3O2)cc1` (configuration not stated), -0.636%.
The value for `COC(=O)c1ccc(CSc2ccccc2C)o1` was 34.1% (active).
As for `COc1ccc(CNC(=O)COc2ccccc2C(=O)c2cnn(-c3ccccc3)c2)cc1OC`, the figure is 7.52%; as for `O=C(Nc1ncccc1O)c1ccc(S(=O)(=O)N2CCCC2)cc1`, -6.12%; as for `CC(=O)Oc1ccccc1C(=O)Nc1ncc([N+](=O)[O-])s1`, 35% (active).
Consider `O=c1oc2ccc(C#CC3(O)CCCCC3)cc2cc1-n1cc(-c2ccsc2)nn1`, for which the inhibition is 2.59%.
The value for `CCOC(=O)c1cc2sccc2n1Cc1ccc(C#N)cc1` was 31.1% (active).
